High-throughput results from PubChem.
Hits are enriched below; roughly 19% of the tested compounds scored in any of these assays.
HepG2 tox – qHTS for Inhibitors of TGF-b: Cytotox Counterscreen; HepG2 CAGA-GFP viability, ATP luminescence, 18 h; Potency, µM (doses to about 46.1 µM), inactives show top-dose activity change, negative = cytotoxicity, actives largely listed as cytotoxic; 410,000 compounds, 0.76% hits; AID 588856, 2011; also: potency is read from the fitted curve at half-maximal effect
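CellTiter-Glo luminescence gave cytotoxicity after 18 hours at 37 degrees C. The cells were HepG2 CAGA-GFP in 1% FBS DMEM, stimulated with 500 pg/mL TGF-beta after compound addition. %Activity was normalised to no-cell wells (complete cell-killing) and DMSO (no toxicity), and curves were fitted and classified.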
TDP1 block – qHTS Assay for Inhibitors of Tyrosyl-DNA Phosphodiesterase (TDP1) | recombinant TDP1, AlphaScreen DNA substrate cleavage | Potency, µM (highest dose often 130 µM), without a hit: at the top dose activity change, negative = inhibition, hits mostly inhibitors | 350,000 compounds, 0.28% hits | AID 485290, 2010; also: potency is read from the fitted curve at half-maximal effect; % is scaled to controls: 0 for no effect and ±100 for the full control effect; nearly all actives have a fitted effect of over 40% in size
Target sequence (Q9NUW8 whole entry, looked up): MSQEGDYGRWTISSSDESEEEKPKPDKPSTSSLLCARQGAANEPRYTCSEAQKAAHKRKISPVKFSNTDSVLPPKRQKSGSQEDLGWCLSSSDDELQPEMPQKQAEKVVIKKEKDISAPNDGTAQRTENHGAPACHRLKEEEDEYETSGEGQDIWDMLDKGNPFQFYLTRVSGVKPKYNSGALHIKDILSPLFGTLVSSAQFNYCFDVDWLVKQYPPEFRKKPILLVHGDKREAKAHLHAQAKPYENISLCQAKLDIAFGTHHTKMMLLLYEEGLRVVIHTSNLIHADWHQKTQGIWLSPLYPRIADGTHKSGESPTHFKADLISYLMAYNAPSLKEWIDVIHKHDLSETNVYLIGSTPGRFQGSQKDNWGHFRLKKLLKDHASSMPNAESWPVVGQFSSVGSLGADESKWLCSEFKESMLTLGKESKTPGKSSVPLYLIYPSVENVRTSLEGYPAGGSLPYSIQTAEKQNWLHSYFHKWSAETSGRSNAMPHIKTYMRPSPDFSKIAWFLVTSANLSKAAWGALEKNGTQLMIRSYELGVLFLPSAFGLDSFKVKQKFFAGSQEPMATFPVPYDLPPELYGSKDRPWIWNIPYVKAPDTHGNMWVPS
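Tdp1 1 nM final; 15 min RT w/ cpd; substrate 15 nM, 5 min; beads 10 ug/ml, 10 min; AlphaScreen read. Neg ctrl: no enzyme.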
IL1B secr inh – qHTS for Inhibitors of Inflammasome Signaling: IL-1-beta AlphaLISA Primary Screen; activity change, % at 57.5 µM; THP-1 LPS/ATP IL-1B secretion, AlphaLISA, 16 h; stronger effect = lower value; 360,000 compounds, 4.7% hits; in the data active = activity change below about -50%; inconclusive = mostly about -30% to -49%; also: % is scaled to controls: 0 for no effect and ±100 for the full control effect
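THP-1 cells pretreated 1 hr with compounds (up to 57.5 uM final), then stimulated with LPS (250 ng/mL final) plus ATP (1.25 mM final); secreted IL-1B measured by AlphaLISA after 16 hr, decreased signal indicating inhibition.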
DT40 TDP1 no CPT – qHTS for Inhibitors of human tyrosyl-DNA phosphodiesterase 1 (TDP1): qHTS in cells in absence of CPT | DT40 Tdp1-/- hTDP1 cells, no CPT, ATP luminescence, 48 h | Potency, µM (series often up to 46.2 µM), without a hit: at the highest dose activity change, negative = growth inhibition, actives largely listed as inhibitors | 420,000 compounds, 15% hits; also: potency is read from the fitted curve at half-maximal effect; % is scaled to controls: 0 for no effect and ±100 for the full control effect; nearly all actives have a fitted effect of over 55% in size
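Stably hTDP1-transfected Tdp1-null chicken DT40 cells were treated with library compounds minus camptothecin and grown for at least 48 hr at 37 °C, after which cellular ATP was quantified by luminescence.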
TGFb inhibitor – qHTS for Inhibitors of TGF-b; Potency, µM (titrated, usually from 46.1 µM), without a hit: at the top dose activity, negative = inhibition, actives largely listed as inhibitors; HepG2 CAGA-GFP TGF-b/SMAD3 reporter, GFP fluorescence, 18 h; TGF-beta stimulated, 500 pg/mL final; AID 588855, 2011; 410,000 compounds, 1.2% hits; also: potency is read from the fitted curve at half-maximal effect; % is scaled to controls: 0 for no effect and ±100 for the full control effect; nearly all actives have a fitted effect of over 65% in size
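HEPG2 CAGA-GFP reporter cells (1000/well, DMEM with 1% FBS) received compounds, then recombinant TGF-beta at 500 pg/mL final for 18 hours at 37 degrees C. Per-cell GFP summed per well was normalised to unstimulated and stimulated DMSO controls before curve fitting.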
DT40 TDP1 CPT – qHTS for Inhibitors of human tyrosyl-DNA phosphodiesterase 1 (TDP1): qHTS in cells in presence of CPT. chicken DT40 Tdp1-/-;hTDP1 cells + 20 nM CPT, ATP luminescence, 48 h. Potency, µM (highest dose often 46.2 µM), inactives show at the highest dose activity change, negative = growth inhibition, hits mostly inhibitors. 420,000 compounds, 12% hits. AID 686979, 2013; also: potency is read from the fitted curve at half-maximal effect; % is scaled to controls: 0 for no effect and ±100 for the full control effect; nearly all actives have a fitted effect of over 55% in size
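Chicken DT40 Tdp1-/- cells complemented with human TDP1, 400 cells/well, exposed to compounds plus 20 nM camptothecin for at least 48 h at 37 C; viability read as ATP content by CellTiter-Glo luminescence.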
* hit, by the source's call; ? = inconclusive; . = no result given; [ ] = another dose, or the depositor's remark. Unless noted, calls follow the shape of the dose curve; as a rule, active = well fitted curve in the direction sought with a large enough effect; inconclusive = small, poorly fitted or top-dose-only effect, or another doubt; inactive = no such curve, though single readings can be large; an effect the other way counts as inactive or inconclusive.

SMILES | HepG2 tox | TDP1 block | IL1B secr inh | DT40 TDP1 no CPT | TGFb inhibitor | DT40 TDP1 CPT
Cn1c(=O)c2[nH]c(CNCc3ccccc3Cl)nc2n(C)c1=O | -13% | 14% | -1 | 3.3µM* | 2% | 3.7µM*
Cc1nnc(SCC(=O)NNC(=O)c2ccccc2)n1N | 16% | 0% | 0 | 3% | 20% | -2%
Cc1nc2nncn2c(NCc2ccc(Cl)cc2)c1C | -20% | 5% | . | 0.82µM* | -16% | 2.6µM*
O=C(N/N=C/C(Br)=C\c1ccccc1)c1ccc2nc[nH]c2c1 | -21% | 3% | -90* | 15µM* | ? | 10µM*
COc1cc(CNc2ncnc3c2ncn3[C@H]2CN(Cc3ccccc3)C[C@@H](COC(C)=O)O2)cc(OC)c1OC | -10% | . | 28 | 16µM* | 17% | ?
COc1ccccc1NS(=O)(=O)c1cc(C(=O)NCC(C)(C)N2CCOCC2)ccc1C | 1% | -4%[0.505 µM] | 11 | -26% | -7% | 0%
COc1ccccc1C(=O)NCCNc1nc2cc(C)cc(C)c2cc1C#N | -11% | . | ? | 18µM* | -12% | ?
O=C(CSc1nc2ccsc2c(=O)n1Cc1ccccc1F)NCc1ccccc1 | -1% | -3% | . | ? | -9% | -23%
Cc1cc(N/N=C/c2ccccc2Cl)nc(NCc2ccccc2)n1 | -81% | -3% | -68* | 4.1µM* | -26% | 4.6µM*
c1ccc(CCn2c(C3CC3)nc3ccccc32)cc1 | -1% | 6% | 8 | 26µM* | 1% | ?
CCn1c(SCC(=O)N(C)C)nc2cc(S(=O)(=O)N3CCOCC3)ccc21 | -16% | -9% | -2 | -8% | -20% | -10%
CCN(CC)C(=O)Cn1c(=O)n(Cc2ccc(C(=O)NCCCOC)cc2)c(=O)c2ccccc21 | -3% | -2%[12.3 µM] | . | -4% | 3% | -1%
CCN(CC)CCCC(C)n1c(-c2ccccc2)nc2c(N(CCOC)CCOC)nc(C)nc21 (stereo not drawn) | . | 7% | . | . | . | .
COc1ccccc1/C=C/C1(C(=O)NC2CCCC2)CC(=O)N1c1ccc(F)cc1 (stereo not drawn) | -27% | 7% | -89* | ? | ? | 18µM*
COc1ccc(CCN(C(=O)C(F)(F)F)C(C(=O)NC2CCCCC2)c2cccs2)cc1 (stereo not drawn) | -3% | 1% | -8 | 4.6µM* | -10% | 7.3µM*
O=C(Nc1ccc(Br)cn1)c1cccc(-c2cc3ccccc3oc2=O)c1 | -20% | -8% | 17 | ? | 13% | ?
COc1ccc(OCCOC(=O)C(C)NS(=O)(=O)c2ccc(NC(C)=O)cc2)cc1 (stereo not drawn) | -31% | 2% | -77* | ? | -2% | -15%
O=c1[nH]ncc2ccccc12 | . | 19% | . | . | . | .
CCc1nc2ccc(Cc3ccc4nc(CC)[nH]c4c3)cc2[nH]1 | -11% | . | -10 | 23µM* | ? | 13µM*
CC1CCN(S(=O)(=O)c2ccc(NC(=O)C3CSC4(C)CCC(=O)N34)cc2)CC1 (stereo not drawn) | -2% | . | -6 | 10µM* | -15% | ?
CC(C)(C)NC(=O)Cn1c(SCC(=O)N2CCCCCC2)nc2ccccc21 | 4% | 4% | -6 | -18% | 14% | -18%
